The supplement of paper PMC11732987, “Enantioselective OTUD7B fragment discovery through chemoproteomics screening and high-throughput optimisation” (Communications Chemistry, 2025)

Key:
Experiment in all cases: log2 ratio of Biotin-Ahx-Ub-VS probe labelling (fragment/DMSO); higher = less target engagement (more negative = stronger competition), active = hit call of the paper (q ≤ 0.05, log2 ratio ≤ -1)
Details in all cases: compound concentration: 200 uM; treatment time: 3 h
[1] = biological target: T1, USP19 (UniProt O94966)
T1 sequence (whole entry): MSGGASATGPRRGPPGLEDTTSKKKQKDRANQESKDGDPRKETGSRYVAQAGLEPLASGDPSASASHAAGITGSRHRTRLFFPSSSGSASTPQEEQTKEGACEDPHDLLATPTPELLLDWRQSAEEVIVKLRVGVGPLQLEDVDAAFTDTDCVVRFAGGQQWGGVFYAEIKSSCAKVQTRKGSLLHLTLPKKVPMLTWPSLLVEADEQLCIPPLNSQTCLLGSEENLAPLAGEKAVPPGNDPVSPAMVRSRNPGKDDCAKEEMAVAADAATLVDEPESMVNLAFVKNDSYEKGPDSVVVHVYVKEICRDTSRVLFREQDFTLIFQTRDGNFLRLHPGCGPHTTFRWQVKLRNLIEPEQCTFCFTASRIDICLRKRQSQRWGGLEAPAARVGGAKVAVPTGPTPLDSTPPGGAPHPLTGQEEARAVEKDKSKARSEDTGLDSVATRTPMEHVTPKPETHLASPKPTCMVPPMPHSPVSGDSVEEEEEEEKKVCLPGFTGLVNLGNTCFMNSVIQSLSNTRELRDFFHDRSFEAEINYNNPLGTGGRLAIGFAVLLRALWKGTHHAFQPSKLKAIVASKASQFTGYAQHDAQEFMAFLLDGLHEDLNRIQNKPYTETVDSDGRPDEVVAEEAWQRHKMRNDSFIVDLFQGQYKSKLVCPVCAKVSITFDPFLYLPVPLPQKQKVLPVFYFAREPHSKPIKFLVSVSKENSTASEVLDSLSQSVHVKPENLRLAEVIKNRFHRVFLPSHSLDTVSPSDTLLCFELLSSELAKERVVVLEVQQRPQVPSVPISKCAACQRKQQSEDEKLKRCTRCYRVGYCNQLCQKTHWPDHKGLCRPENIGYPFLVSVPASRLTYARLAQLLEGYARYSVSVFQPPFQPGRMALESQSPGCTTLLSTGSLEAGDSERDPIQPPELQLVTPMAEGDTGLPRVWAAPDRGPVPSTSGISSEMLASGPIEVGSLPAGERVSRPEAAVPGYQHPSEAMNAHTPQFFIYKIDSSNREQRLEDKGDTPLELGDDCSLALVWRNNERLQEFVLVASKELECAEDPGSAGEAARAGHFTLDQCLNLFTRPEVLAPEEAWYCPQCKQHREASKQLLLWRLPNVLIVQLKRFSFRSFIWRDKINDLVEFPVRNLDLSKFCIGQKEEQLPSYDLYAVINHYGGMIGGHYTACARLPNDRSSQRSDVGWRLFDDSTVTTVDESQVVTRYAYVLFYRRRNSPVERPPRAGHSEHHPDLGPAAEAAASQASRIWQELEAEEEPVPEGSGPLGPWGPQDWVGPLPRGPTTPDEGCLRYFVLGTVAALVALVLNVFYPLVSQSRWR
Method in brief: (§1)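 Average log2 ratios of fragment over vehicle were obtained by unpaired t-test from global-median-normalised Spectronaut label-free quantities. Proteins with ≥2 unique peptides were included. HEK293T lysate (495 µg per sample) was treated in triplicate with fragment at 200 µM or vehicle for 3 h, then with Biotin-Ahx-Ub-VS at 0.5 µM final for 1 h, and labelled DUBs were NeutrAvidin-enriched and run by diaPASEF LC-MS/MS.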

[2] = biological target: T2, USP22 (UniProt Q9UPT9)
T2 sequence (whole entry): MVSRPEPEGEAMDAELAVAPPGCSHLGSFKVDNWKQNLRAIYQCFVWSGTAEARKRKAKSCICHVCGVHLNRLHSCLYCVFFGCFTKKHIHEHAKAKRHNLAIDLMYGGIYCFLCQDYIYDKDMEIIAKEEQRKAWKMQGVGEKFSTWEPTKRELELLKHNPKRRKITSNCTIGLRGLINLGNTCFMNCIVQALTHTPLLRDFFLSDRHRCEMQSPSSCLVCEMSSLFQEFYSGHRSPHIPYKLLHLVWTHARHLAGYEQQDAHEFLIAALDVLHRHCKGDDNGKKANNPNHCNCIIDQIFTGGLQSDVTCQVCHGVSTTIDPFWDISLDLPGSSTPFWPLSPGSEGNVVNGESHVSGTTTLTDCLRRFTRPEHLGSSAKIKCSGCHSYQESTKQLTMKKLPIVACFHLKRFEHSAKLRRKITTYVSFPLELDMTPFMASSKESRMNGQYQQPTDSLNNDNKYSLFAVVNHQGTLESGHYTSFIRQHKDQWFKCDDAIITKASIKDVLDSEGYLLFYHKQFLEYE
Method in brief: as §1

[3] = biological target: USP24 (UniProt Q9UPU5)
Method in brief: as §1

[4] = biological target: T3, USP25 (UniProt Q9UHP3)
T3 sequence (whole entry): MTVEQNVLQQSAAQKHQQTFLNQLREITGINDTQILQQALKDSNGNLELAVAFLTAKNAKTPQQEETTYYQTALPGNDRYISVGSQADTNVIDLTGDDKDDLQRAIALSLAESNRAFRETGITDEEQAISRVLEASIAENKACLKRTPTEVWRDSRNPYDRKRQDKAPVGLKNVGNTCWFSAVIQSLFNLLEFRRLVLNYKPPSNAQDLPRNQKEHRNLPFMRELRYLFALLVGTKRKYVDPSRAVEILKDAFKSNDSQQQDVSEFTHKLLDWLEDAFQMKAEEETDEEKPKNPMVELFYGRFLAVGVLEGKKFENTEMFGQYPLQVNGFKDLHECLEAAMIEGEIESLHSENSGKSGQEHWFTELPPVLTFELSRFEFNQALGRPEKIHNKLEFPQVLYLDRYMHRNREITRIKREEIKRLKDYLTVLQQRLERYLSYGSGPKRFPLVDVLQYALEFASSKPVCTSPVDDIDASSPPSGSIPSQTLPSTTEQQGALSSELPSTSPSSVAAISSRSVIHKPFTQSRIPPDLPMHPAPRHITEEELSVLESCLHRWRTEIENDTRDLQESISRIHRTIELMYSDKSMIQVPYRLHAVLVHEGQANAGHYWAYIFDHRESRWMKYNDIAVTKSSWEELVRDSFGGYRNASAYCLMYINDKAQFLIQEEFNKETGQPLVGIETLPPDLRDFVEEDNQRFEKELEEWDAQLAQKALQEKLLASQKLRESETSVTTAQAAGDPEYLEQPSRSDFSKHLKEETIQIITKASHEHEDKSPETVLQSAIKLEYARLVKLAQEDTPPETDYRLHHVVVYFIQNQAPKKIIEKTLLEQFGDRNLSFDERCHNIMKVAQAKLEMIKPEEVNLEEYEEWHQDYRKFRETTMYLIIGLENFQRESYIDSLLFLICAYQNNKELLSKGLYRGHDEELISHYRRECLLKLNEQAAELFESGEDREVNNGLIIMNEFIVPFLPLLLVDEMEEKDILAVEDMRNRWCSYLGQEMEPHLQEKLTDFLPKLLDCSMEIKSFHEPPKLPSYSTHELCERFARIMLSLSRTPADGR
Method in brief: as §1

[5] = biological target: T4, USP28 (UniProt Q96RU2)
T4 sequence (whole entry): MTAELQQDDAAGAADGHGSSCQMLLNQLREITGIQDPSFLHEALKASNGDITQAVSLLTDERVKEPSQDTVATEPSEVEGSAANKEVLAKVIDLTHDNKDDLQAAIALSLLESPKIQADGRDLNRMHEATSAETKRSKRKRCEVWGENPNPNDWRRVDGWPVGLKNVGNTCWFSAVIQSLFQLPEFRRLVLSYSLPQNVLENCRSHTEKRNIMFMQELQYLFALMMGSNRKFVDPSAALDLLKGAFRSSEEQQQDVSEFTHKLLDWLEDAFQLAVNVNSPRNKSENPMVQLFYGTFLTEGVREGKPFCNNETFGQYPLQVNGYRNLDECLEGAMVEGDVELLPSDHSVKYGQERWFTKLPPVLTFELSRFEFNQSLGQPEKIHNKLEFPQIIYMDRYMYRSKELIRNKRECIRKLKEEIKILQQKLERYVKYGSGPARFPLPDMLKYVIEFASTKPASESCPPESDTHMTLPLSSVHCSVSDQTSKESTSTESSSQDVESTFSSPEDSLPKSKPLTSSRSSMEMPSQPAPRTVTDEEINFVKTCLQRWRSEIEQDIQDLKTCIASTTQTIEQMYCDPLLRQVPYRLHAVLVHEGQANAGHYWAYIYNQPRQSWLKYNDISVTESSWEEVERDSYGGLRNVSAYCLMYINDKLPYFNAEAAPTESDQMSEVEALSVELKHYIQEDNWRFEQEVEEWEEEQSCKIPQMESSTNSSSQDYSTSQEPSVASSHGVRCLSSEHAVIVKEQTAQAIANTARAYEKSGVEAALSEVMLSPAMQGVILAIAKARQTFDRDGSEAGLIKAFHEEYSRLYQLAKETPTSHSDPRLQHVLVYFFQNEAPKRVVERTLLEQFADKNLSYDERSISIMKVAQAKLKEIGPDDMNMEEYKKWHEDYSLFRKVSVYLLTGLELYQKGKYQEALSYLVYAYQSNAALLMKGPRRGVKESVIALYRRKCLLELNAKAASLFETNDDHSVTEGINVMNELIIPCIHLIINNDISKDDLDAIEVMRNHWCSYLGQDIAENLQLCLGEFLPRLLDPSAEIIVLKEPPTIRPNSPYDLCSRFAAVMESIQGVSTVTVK
Method in brief: as §1

Measured: log2 ratio of Biotin-Ahx-Ub-VS probe labelling

USP24, sequence (Q9UPU5 whole entry): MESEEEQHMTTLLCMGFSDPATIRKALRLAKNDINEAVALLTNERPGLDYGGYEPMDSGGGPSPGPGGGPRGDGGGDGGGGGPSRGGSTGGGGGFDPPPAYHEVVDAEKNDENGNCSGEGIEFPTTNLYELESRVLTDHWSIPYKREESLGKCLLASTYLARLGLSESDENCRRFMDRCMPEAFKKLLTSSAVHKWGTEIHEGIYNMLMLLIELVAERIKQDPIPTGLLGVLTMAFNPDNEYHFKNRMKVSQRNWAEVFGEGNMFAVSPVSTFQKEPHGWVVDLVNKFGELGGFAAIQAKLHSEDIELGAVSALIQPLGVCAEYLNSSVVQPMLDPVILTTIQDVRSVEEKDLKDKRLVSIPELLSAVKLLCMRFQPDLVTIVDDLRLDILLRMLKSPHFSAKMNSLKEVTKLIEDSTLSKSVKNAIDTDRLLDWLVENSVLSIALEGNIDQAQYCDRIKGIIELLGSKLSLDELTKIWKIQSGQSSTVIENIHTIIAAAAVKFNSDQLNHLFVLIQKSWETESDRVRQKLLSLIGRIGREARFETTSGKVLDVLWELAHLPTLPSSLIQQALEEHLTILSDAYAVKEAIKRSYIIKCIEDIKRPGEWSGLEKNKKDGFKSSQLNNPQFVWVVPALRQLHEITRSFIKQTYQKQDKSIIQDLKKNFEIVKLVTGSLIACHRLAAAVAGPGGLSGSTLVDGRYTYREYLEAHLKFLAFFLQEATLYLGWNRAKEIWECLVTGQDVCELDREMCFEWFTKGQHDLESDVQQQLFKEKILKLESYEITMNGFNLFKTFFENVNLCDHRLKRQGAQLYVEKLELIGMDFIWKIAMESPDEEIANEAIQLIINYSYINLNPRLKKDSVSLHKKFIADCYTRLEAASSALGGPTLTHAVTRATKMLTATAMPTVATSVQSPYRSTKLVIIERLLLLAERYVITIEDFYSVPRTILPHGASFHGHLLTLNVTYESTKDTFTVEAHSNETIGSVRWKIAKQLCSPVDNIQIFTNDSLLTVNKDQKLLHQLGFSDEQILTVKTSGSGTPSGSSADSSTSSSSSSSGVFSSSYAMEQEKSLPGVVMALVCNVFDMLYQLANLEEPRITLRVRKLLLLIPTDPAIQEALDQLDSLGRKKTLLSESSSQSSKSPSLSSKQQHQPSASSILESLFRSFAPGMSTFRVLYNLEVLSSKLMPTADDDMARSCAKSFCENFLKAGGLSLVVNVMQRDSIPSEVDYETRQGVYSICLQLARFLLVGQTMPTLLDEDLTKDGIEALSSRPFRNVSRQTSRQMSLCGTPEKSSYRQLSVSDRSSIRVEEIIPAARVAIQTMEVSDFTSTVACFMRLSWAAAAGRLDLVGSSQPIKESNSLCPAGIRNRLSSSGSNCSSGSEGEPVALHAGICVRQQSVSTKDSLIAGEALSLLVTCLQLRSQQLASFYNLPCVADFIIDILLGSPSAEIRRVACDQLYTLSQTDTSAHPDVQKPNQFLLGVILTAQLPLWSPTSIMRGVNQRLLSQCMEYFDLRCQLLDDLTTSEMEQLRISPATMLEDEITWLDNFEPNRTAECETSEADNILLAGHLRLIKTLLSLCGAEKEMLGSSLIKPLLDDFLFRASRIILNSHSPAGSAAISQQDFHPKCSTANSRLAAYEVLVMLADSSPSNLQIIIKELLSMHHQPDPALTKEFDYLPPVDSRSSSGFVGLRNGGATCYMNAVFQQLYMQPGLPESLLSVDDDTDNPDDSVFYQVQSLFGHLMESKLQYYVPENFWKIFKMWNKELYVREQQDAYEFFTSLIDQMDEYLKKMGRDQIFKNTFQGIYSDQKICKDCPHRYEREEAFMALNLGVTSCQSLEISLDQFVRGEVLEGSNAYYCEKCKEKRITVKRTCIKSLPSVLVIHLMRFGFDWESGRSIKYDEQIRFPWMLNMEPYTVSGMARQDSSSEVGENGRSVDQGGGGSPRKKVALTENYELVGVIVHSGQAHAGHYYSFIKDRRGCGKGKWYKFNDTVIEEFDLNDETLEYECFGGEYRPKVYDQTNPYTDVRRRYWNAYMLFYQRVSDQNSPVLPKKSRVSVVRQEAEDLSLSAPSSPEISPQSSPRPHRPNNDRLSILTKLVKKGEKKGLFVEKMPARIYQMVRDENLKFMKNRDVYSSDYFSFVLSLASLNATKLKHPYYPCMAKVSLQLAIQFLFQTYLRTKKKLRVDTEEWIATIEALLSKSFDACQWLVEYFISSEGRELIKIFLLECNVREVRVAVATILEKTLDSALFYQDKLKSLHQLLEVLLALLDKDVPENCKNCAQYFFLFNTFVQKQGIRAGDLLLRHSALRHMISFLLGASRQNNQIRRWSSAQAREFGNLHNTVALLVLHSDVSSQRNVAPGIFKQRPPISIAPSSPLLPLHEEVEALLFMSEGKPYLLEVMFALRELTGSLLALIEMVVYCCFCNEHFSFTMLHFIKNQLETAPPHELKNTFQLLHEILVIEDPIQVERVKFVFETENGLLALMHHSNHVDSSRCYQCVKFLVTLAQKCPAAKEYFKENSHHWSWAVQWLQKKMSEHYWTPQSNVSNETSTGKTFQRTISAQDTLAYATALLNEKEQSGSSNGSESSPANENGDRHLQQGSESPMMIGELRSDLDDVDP

CN(C)S(=O)(=O)c1ccccc1CNC(=O)CCl
inactive: [1] 0.0268 | [2] -0.12 | [3] -0.108 | [4] -0.258 | [5] -0.239
